# LEDGF integ inh: blocks HIV-1 LEDGF/p75-dependent DNA integration | AID 743269 | inhibition, % at 3.7 µM | TR-FRET IN-LEDGF/p75 DNA integration, Eu/Cy5 | actives 0.64% (n = 370,000);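 active = inhibition above the screen-wide mean plus 3 SD, cut at about 13% in these data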;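 note: signal is the Cy5 over europium emission ratio at 671 and 618 nm; 0% = plate median of compound wells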
# UHRF1 binding: human UHRF1 methylated DNA binding inhibitors. Q96T88. UHRF1 binding to methylated oligo, TR-FRET. inhibition, % at 4.4 µM. actives 0.75% (n = 370,000); in the data active = inhibition above about 21%;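 note: UHRF1 SRA domain binding a hemimethylated CpG hairpin DNA probe; 0% = median of test compound wells and 100% = reference inhibitor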
# MBD2 DNA inh: MBD2-methylated oligo binding inhibition | Q9UBB5 | TR-FRET, MBD2 binding to methylated oligonucleotide | inhibition, % at 4.4 µM | actives 0.31% (n = 370,000) | AID 686964; in the data active = inhibition above about 13%
# Rin1 Abl inh: human Rin1-Abl interaction inhibition; P00519+Q13671; TR-FRET Rin1/Abl binding, biochemical; inhibition, % at 7.35 µM; actives 0.4% (n = 360,000); AID 588664; in the data active = inhibition above about 5%, passing the limit was not always enough
# TCR CD3 inh: blocks the human TCR-CD3 interaction | inhibition, % at 9.4 µM | TAMRA-labeled TCR probe fluorescence, biochemical | actives 0.37% (n = 360,000); in the data active = inhibition above about 19%;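 note: recombinant mutant TCR 2C K166C tagged with TAMRA read by polarization; 0% = receptor in buffer alone and 100% = receptor with positive control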
# Starred values were filed as active, the others as inactive; nt = not tested or not shown. A selection: hits, their analogues and other compounds. The true share with any hit is near 2%.
SMILES,LEDGF integ inh,UHRF1 binding,MBD2 DNA inh,Rin1 Abl inh,TCR CD3 inh
C/C(=N\NC(=O)c1ccc(Br)cc1)C1C(=O)c2ccccc2C1=O,-6.5,-7.2,-10.3,1.0,27.0*
CCCOc1ccc(C(=O)Nc2ccc3c(c2)OCCO3)cc1,3.0,-0.7,1.7,-2.3,5.6
Cc1ccccc1N1CCN(C2CCCN(C(=O)CCN3CCCCC3=O)C2)CC1 (stereo not drawn),4.3,24.4*,1.4,-1.9,-0.2
CCN(C[C@H]1N[C@@](Cc2ccccc2)(C(=O)OC)[C@H]2C(=O)N(C)C(=O)[C@@H]12)S(=O)(=O)c1ccc(C(F)(F)F)cc1,-3.4,-1.1,3.0,0.5,0.8
Cc1nnc(SCC(=O)NCc2ccccc2Cl)[nH]c1=O,1.2,20.9*,2.7,3.8,10.3
COC(=O)CSc1ncnc2c1sc1nc(N3CCOCC3)c3c(c12)CCCC3,0.8,-4.0,2.4,-72.5,5.2
CCOC(=O)N1CCC(NC(=O)c2cc(C(=O)NCc3ccc(F)cc3)ccc2CO)CC1,8.7,22.6*,11.2,-0.4,7.2
CSc1ccccc1C(=O)Nc1cccc(C(C)O)c1 (stereo not drawn),-5.1,21.4*,2.0,-3.4,-6.8
CC(OC(=O)c1cccc(-n2cnnn2)c1)c1nc2ccccc2c(=O)[nH]1 (stereo not drawn),2.4,0.8,-0.5,6.2,-4.9
Cc1ccc(N2C(=O)NC3(CCCCC3)C2=O)cc1,-4.0,23.5*,11.1,-5.0,-7.6
CC1=NN(c2ccccc2)C(=O)/C1=C\c1ccc(Br)s1,5.1,-0.5,1.9,0.1,-3.1
O=S(=O)(c1cccc(Cn2nnc(-c3ccccc3)n2)c1)N1CCOCC1,-1.0,5.5,0.5,-0.8,-4.1
NC(=O)C(C1=CCCCC1)c1ccccc1 (stereo not drawn),-1.7,0.0,1.9,5.2,-4.9
CC(O)c1cccc(NC(=O)Nc2cccc(NC(=O)Nc3cccc(C(C)O)c3)c2)c1 (stereo not drawn),-0.8,-0.6,7.8,-6.2,-6.8
O=C(NCc1cccnc1)c1csc([C@@H]2O[C@H](CO)[C@H](O)[C@H](O)[C@H]2O)n1,-2.2,-0.5,-0.1,0.2,1.7
Cc1ccccc1-c1csc(C(O)c2ccc(F)c(F)c2)n1 (stereo not drawn),-0.4,1.3,1.6,-0.8,-8.6
COc1ccc(CC(=O)Nc2cc(S(=O)(=O)Nc3ccc(OC)cc3)ccc2OC)cc1,2.9,-1.9,-2.5,0.5,5.0
c1ccc2c(C(c3nnnn3-c3ccc4c(c3)OCCO4)N3CCOCC3)ccnc2c1 (stereo not drawn),1.2,22.4*,5.9,nt,4.0
CCC(C)COC(c1ccccc1)(c1ccccc1)C(Oc1nc(C)cc(C)n1)C(=O)O (stereo not drawn),0.2,41.3*,1.0,-1.6,1.6
C#CCOCCOCCOCCNc1nc(N2CCN(C(=O)CCCCCCCCCCNC(=O)[C@@H](CCSC)n3cc(CCO)nn3)CC2)nc(N2CCN(C(=O)CCCCCCCCCCNC(=O)[C@H]([C@@H](C)CC)n3cc(CCCCN=C(N)N)nn3)CC2)n1,nt,nt,nt,24.5*,nt
O=c1oc2ccc(C#CC3(O)CCCCC3)cc2cc1-n1cc(C2(O)CCCCC2)nn1,-0.1,3.0,-1.3,3.0,-0.4
COc1ccccc1NC(=O)/C(=C/c1cccc([N+](=O)[O-])c1)c1ccccc1,-4.5,46.7*,-3.4,-4.6,-4.9
C=CCn1c(C)nnc1SCC(=O)Nc1nccs1,-5.7,-2.6,1.1,0.1,3.1
CC1(c2nnc(-c3ccccc3)o2)CC(c2ccccc2)=NO1 (stereo not drawn),1.1,-1.3,-4.2,-0.2,6.3
N=c1n(CCCOc2ccccc2Cl)c2ccccc2n1CC(N)=O,3.4,24.7*,-2.6,-2.1,5.9
SMILES,LEDGF integ inh,UHRF1 binding,MBD2 DNA inh,Rin1 Abl inh,TCR CD3 inh
CN1CCN(C(=O)OC2CC3CC2[C@H]2CCCCN2C3=O)CC1 (stereo partly drawn),0.8,21.1*,2.4,nt,11.2
O=C(O)C1CCN(C(=O)c2cccc3ccccc23)CC1,-0.6,29.6*,-4.7,1.0,-4.4
Cc1nc(Cl)c(C(=O)NC(C)(C)C)c(C)c1Cl,-4.1,47.0*,4.3,-3.6,-6.5
CC1CCCCC1n1c(-c2cccnc2)n[nH]c1=S (stereo not drawn),-0.5,71.9*,-1.1,2.1,-7.5
Cc1ccc(N(C)S(=O)(=O)c2ccc(-c3cnc(C4CC4)o3)cc2)cc1,1.5,22.5*,5.5,7.1,10.9
CC1(C)C(=O)C=C(N2CCCCC2)c2ccccc21,-1.1,-0.4,-1.0,-2.9,3.9
COc1ccc(CC2=CC(=O)c3ccccc3C2=O)cc1,1.5,-4.6,-4.7,6.8*,3.9
Cc1nn(C)c(C)c1/C=C/C(=O)O,3.7,39.4*,12.9,3.8,6.5
CC1CC2(CCCC2)Nc2ccc(F)cc21 (stereo not drawn),-0.4,2.2,1.6,-0.6,-4.7
COc1ccc(-c2c3c(cc(C)[n+]2[O-])oc2ccc(OC)cc23)cc1,1.3,20.1,9.9,-1.5,9.9
COc1ccc(Cn2ccnc2SCC(=O)Nc2ccc(F)cc2F)cc1,6.0,-0.7,-1.1,-5.0,-5.8
Cc1ccc(S(=O)(=O)NCC2CCC(C(=O)NCc3ccc4c(c3)OCO4)CC2)cc1 (stereo not drawn),2.4,1.9,1.1,-3.1,-2.6
CC1=C(C(=O)N(C)C)CC(CC(=O)NCCN2CCOCC2)C(=O)N1CCCN1CCCC1=O (stereo not drawn),1.1,21.6*,6.7,-0.1,-7.2
CC1=C(C(=O)N(C)C)CC(CC(=O)NCCN2CCOCC2)C(=O)N1Cc1ccc(C(C)(C)C)cc1 (stereo not drawn),1.6,-0.9,-0.7,-3.3,1.6
Cc1ccc(N=Cc2ccc(O)cc2O)cc1F,37.3*,-2.1,-8.8,-6.6,-12.0
COc1ccccc1C(CNC(=O)C1CCN(C(=O)Nc2ccccc2)CC1)N1CCCC1 (stereo not drawn),3.7,-1.1,-2.8,2.6,-8.5
Cc1ccc(-n2c3c(c(=O)[nH]c2=O)C(NS(=O)(=O)c2ccc(Cl)cc2)(C(F)(F)F)C(=O)N3)cc1 (stereo not drawn),2.1,28.4*,4.4,1.1,6.4
O=C(c1ccc2c(=O)n(Cc3ccc(Cl)cc3)c(=S)[nH]c2c1)N1CCOCC1,-2.0,0.9,1.8,0.2,-4.3
COc1cccc(CNC(=O)C2CCCN(S(=O)(=O)c3c(C)noc3/C=C/N(C)C)C2)c1 (stereo not drawn),8.9,3.1,0.1,0.2,-2.3
Cc1ccc(NS(=O)(=O)c2ccc(-c3cnc(C4CC4)o3)cc2)cc1,-2.0,0.5,-4.0,2.8,-4.2
CCOC(=O)N1CCC(N2C(=O)c3ccc(C(=O)Nc4cccc(OC)c4)cc3C2=O)CC1,-5.4,-0.9,-7.7,1.6,5.1
O=C1C=C(c2ccccc2Oc2ccccc2)C[C@@H](c2ccc(F)cc2)C1,3.9,21.8*,10.9,-4.5,-4.2
NC(=O)C1CCN(C(=O)COc2cccc3ccccc23)CC1,-3.4,40.1*,-2.2,4.6,0.5
C/C(=N\OCc1ccc(C#N)cc1)c1ccccc1,-4.0,70.6*,0.5,-0.5,-1.9
COC(=O)[C@]1(CNC(=O)C(C)(C)C)CC(=O)N(Cc2ccc(Cl)cc2)[C@@H]1c1ccc(OC)cc1,5.2,45.1*,-1.2,nt,nt

# Screens from PubChem.
